Inconclusive results are not listed. Calls of active or inactive are those of the source. Rule for the calls, unless noted: active = hit-call score of the fitted dose curve at least 0.9, where 1 is the maximum; inconclusive = response in the unintended direction; inactive = score below 0.9.

We go through 27 molecules from PubChem BioAssay (EPA / NIEHS).

Assay [1] deals with zebrafish Peroxisome Proliferator-activated Receptor gamma (PPARg), gene 557037. The experiment in a line: ATG_zfPPARg_XSP2: Attagene TRANS-FACTORIAL Multi-Species (XSP2) HepG2 Assay for zebrafish Peroxisome Proliferator-activated Receptor gamma (PPARg) (AID 2283833).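 Note: reporter mRNA from a zebrafish PPARg GAL4 chimera measured by RT-PCR and capillary electrophoresis; actives increase reporter signal over DMSO so AC50 reflects activation.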 The essentials:
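HepG2, transient MRTU transfection, 24 h compound; zfPPARg-GAL4 reporter mRNA by RT-PCR + capillary electrophoresis; gain-of-signal vs DMSO.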

For assay [2], the target named is zebrafish Thyroid Hormone Receptor beta (TRb), thrb (gene 30607) (UniProt Q9PVE4). Briefly: ATG_zfTRb_XSP2: Attagene TRANS-FACTORIAL Multi-Species (XSP1) HepG2 Assay for zebrafish Thyroid Hormone Receptor beta (TRb) (AID 2283836). The method in brief: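 Human liver HepG2, transient MRTU transfection (NR-Gal4 chimeras, GAL4-UAS reporters); 24 h compound exposure; total RNA → oligo(dT) RT → PCR → 6-FAM label → HpaI cut → CE fluorescence. DMSO = negative control/baseline.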

The nature of assay [3]: ATG_XTT_Cytotoxicity_XSP2: Cytotoxicity Assessment in the Attagene TRANS-FACTORIAL Multi-Species (XSP2) HepG2 Assay (AID 2283837). The method in brief:
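HepG2 cells, transiently transfected with multiple reporter constructs, exposed to chemical for 24 h. Cell number assessed with XTT fluorescence read-out; loss of signal fitted relative to DMSO.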

The target of assay [4] is human Thyroid hormone Receptor alpha (TRa), THRA (gene 7067) (UniProt P10827). Briefly: ATG_hTRa_XSP2: Attagene TRANS-FACTORIAL Multi-Species (XSP2) HepG2 Assay for human Thyroid hormone Receptor alpha (TRa) (AID 2283838). The essentials: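 HepG2 cells were transiently transfected with GAL4-UAS reporter units for chimeric human TRa-Gal4 and dosed for 24 hours, with 3 nM 6-alpha-fluorotestosterone and 1.5 nM norgestrel present. Reporter mRNA was quantified by RT-PCR, FAM labelling and capillary electrophoresis, with gain of signal fitted versus DMSO.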

The target in assay [5] is human Thyroid hormone Receptor beta (TRb), THRB (gene 7068) (UniProt P10828). The experiment in a line: ATG_hTRb_XSP2: Attagene TRANS-FACTORIAL Multi-Species (XSP2) HepG2 Assay for human Thyroid hormone Receptor beta (TRb) (AID 2283840).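 Note: actives raise reporter mRNA so potency reflects agonist-like gain of signal.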 The essentials: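 Gain-of-signal reporter transcription, referenced to DMSO, was measured in transiently transfected HepG2 after 24 h exposure; labeled RT-PCR products were resolved by capillary electrophoresis. Assay medium included 3 nM 6-alpha-fluorotestosterone and 1.5 nM norgestrel.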

In assay [6] the test system is Sodium/Iodide Symporter (NIS), SLC5A5 (gene 6528). Briefly: CPHEA_Stoker_NIS_Inhibition_RAIU: CPHEA's Radioactive Iodide Uptake (RAIU) Assay for Sodium/Iodide Symporter (NIS) Inhibition, Stoker and Laws Labs (AID 2283841). The method in brief: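 Iodide uptake through human NIS is measured in an engineered HEK293T line. Cells take up 125I (329pM final) for 2 hours at room temperature alongside chemicals at 0.001–100uM. Retained radioactivity is counted, and the signal is expressed against DMSO controls.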

The target of assay [7] is zebrafish Thyroid Hormone Receptor alpha (TRa), thraa (gene 30670) (UniProt Q98867). Briefly: ATG_zfTRa_XSP2: Attagene TRANS-FACTORIAL Multi-Species (XSP1) HepG2 Assay for zebrafish Thyroid Hormone Receptor alpha (TRa) (AID 2283832).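 Note: actives raise zebrafish TRa-Gal4 reporter transcript above DMSO baseline.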 The essentials:
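Transient transfection of human HepG2 with GAL4-UAS reporter units, then 24 h chemical treatment. RNA isolated, reverse-transcribed, PCR-amplified, FAM-labelled, HpaI-digested and run on capillary electrophoresis. Gain-of-signal relative to DMSO.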

Assay [8] has as its system turtle Thyroid Hormone Receptor, alpha (TRa), gene 101949057. The experiment in a line: ATG_trTRa_XSP2: Attagene TRANS-FACTORIAL Multi-Species (XSP1) HepG2 Assay for turtle Thyroid Hormone Receptor, alpha (TRa) (AID 2283834).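 Note: hits raise reporter mRNA over the DMSO baseline so AC50 marks activators.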 The method in brief:
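Multiplexed TRANS reporter assay; HepG2 carrying NR-Gal4 constructs treated 24 h. mRNA of the GAL4-UAS reporter quantified via labelled RT-PCR fragments on a genetic analyzer, vs DMSO negative control.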

The nature of assay [9]: ATG_M_61_XSP2: Attagene TRANS-FACTORIAL Multi-Species (XSP2) HepG2 Assay for M61 Transcription Factor (Internal Marker) (AID 2283835; active = hit-call score of the fitted dose curve at least 0.9, where 1 is the maximum; inactive = score below 0.9;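 note: reporter mRNA of an internal background marker read by RT-PCR and capillary electrophoresis; active means a rise in signal above the DMSO baseline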). The essentials: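 First, HepG2 cells are transfected with reporter units under GAL4-UAS control. Next, chemicals are applied for 24 h. Then total RNA is reverse-transcribed, amplified, fluorescently labelled and sized by capillary electrophoresis, with gain of signal scored against DMSO.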

For assay [10], the target named is frog Thyroid hormone Receptor alpha (TRa), thra-a (gene 397942) (UniProt P15204). Briefly: ATG_frTRa_XSP2: Attagene TRANS-FACTORIAL Multi-Species (XSP2) HepG2 Assay for frog Thyroid hormone Receptor alpha (TRa) (AID 2283839). The essentials: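 Chimeric frog TRα-GAL4 activity in human liver cells measures reporter transcript induction 24 h post-dose. Detection uses RT-PCR, HpaI-digested labelled products and fluorescence capillary electrophoresis; DMSO serves as negative control.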
Chain of frog Thyroid hormone Receptor alpha (TRa), thra-a (gene 397942) (P15204 whole entry, looked up, the tested form may be a part): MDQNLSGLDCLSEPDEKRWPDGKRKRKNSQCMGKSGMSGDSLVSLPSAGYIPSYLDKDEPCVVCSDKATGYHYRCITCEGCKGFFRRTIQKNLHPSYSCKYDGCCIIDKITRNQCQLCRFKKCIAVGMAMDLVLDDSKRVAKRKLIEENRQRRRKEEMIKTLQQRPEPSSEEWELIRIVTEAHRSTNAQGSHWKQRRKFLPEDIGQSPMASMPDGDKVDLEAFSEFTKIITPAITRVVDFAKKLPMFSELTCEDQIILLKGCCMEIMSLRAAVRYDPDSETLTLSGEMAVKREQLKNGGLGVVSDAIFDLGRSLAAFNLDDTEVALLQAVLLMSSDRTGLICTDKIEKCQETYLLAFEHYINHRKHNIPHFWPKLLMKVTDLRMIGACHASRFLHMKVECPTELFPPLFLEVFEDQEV

Chain of human Thyroid hormone Receptor beta (TRb), THRB (gene 7068) (P10828 whole entry, looked up): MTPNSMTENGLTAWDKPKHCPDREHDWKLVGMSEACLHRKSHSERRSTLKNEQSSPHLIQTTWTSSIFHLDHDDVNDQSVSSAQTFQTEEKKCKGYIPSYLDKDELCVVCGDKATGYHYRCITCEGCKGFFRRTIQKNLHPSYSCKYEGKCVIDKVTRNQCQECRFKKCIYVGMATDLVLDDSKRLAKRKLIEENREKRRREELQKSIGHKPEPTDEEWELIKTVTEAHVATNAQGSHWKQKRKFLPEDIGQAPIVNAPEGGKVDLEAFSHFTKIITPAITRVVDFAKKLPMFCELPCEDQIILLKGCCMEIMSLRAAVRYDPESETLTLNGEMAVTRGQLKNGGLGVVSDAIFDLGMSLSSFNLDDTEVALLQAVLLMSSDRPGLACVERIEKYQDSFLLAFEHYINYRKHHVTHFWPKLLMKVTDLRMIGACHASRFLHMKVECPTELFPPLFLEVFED
Chain of zebrafish Thyroid Hormone Receptor beta (TRb), thrb (gene 30607) (Q9PVE4 whole entry, looked up, the tested form may be a part): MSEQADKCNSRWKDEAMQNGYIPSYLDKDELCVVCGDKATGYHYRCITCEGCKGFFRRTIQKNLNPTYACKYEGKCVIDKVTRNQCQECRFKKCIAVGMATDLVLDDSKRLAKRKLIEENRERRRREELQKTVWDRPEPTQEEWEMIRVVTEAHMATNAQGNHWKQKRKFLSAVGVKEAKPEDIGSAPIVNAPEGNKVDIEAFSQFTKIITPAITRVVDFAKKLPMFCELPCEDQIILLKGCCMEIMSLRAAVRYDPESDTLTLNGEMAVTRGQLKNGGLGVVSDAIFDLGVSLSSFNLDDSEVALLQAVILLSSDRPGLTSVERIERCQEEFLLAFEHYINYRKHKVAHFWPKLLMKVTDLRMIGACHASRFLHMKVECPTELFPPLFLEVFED
Chain of zebrafish Thyroid Hormone Receptor alpha (TRa), thraa (gene 30670) (Q98867 whole entry, looked up, the tested form may be a part): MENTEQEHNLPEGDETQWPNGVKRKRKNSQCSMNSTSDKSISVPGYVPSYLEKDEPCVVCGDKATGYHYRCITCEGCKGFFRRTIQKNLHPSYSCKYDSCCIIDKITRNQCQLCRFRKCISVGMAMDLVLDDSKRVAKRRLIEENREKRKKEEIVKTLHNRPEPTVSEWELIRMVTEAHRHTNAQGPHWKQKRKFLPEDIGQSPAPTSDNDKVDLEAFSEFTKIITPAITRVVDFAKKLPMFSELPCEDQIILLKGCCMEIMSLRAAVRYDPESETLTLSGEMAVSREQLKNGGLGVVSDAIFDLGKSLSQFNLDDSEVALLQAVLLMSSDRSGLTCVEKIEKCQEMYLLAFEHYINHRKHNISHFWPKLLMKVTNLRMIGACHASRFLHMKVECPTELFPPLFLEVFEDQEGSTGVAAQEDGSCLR
Chain of human Thyroid hormone Receptor alpha (TRa), THRA (gene 7067) (P10827 whole entry, looked up, the tested form may be a part): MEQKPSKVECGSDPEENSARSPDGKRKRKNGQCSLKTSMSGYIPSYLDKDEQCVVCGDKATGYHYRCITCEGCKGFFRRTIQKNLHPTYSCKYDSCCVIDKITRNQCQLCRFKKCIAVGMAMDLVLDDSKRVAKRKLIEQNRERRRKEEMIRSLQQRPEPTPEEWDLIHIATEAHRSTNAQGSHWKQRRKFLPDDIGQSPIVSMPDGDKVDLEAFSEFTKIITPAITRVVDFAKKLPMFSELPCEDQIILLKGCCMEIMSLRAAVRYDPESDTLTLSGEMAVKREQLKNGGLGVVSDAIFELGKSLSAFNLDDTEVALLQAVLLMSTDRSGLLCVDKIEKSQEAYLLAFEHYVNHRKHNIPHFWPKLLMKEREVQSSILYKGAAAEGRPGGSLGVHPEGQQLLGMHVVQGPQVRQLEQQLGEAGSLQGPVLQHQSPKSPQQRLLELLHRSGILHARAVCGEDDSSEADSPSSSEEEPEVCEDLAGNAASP

As to `O=C(O)/C=C/c1ccccc1`, the molecule was classed as inactive in assay [1], in assay [2], in assay [3], in assay [4] and in assay [5].

As to `C=CCOC(=O)c1ccc(C(=O)OCC=C)c(C(=O)OCC=C)c1`, the AC50 in assay [6] was 10.2 µM (active).

Regarding `CN(C)c1ccc2nc3ccc(=[N+](C)C)cc-3sc2c1`, the outcome in assay [6] was inactive.

On to `O=C(Nc1ccccc1)c1cc(Cl)ccc1O`, for which, in [6], the half-maximal activity concentration (AC50) was 0.851 µM (active).

With `CCCCC/C=C\C/C=C\CCCCCCCC(=O)O`, the outcome in assay [6] was inactive.

With `Cc1ccc([N+](=O)[O-])cc1N`, in [6], the result was inactive.

`COc1ccc(-c2coc3cc(O)cc(O)c3c2=O)cc1`: the outcome in assay [7], in assay [1], in assay [8], in assay [9], in assay [2] and in assay [3] was inactive. For the same molecule, the call in [4], in assay [10] and in assay [5] was inactive. Besides, the AC50 in assay [6] was 9.92 µM (active).

As for `CCCCCCCCCCCCc1ccc(O)cc1`, the molecule was called inactive in assay [7], in [1], in assay [8], in [9], in [2] and in assay [5].

In the case of `O=C(O)c1cc(O)c2ccccc2c1O`, in assay [6], the outcome was inactive.

In the case of `O=C(OCCc1ccccc1)c1ccccc1`, in [6], the result was inactive.

Take `CC(C)(C)NC(=O)[C@H]1CC[C@H]2[C@@H]3CC[C@H]4NC(=O)C=C[C@]4(C)[C@H]3CC[C@]12C`: the AC50 in [8] was 25.9 µM (active). Further, the outcome in [9] was inactive.

With `C/C=C/C=C/CCCCCCCO`, the result in assay [6] was inactive.

Consider `COc1ccc(C(=O)c2ccccc2)c(O)c1`, for which the molecule was classed as inactive in assay [7], in [1], in assay [8], in assay [9], in [2] and in assay [3]. The molecule was classed as inactive in assay [4], in assay [10], in assay [5] and in assay [6].

In the case of `c1ccc(Nc2cccc3ccccc23)cc1`, in [6], the AC50 is 21.5 µM (active).

Consider `C=C1C[C@H]2[C@@H]3C=C(C)C4=CC(=O)CC[C@]4(C)[C@H]3CC[C@]2(C)[C@@]1(OC(C)=O)C(C)=O`, for which the outcome in assay [7], in [1], in assay [8], in assay [3], in assay [4] and in assay [10] was inactive. Also, the outcome in [5] and in [6] was inactive.

Consider `CCCCCCCOC(=O)c1ccc(O)cc1`, for which the outcome in [6] was inactive.

On to `CC(C)c1ccc(O)c(C(C)C)c1`, for which, in assay [6], the result was inactive.

`O=C(Oc1ccccc1)c1ccccc1O`: the outcome in assay [6] was inactive.

For the molecule `CO[Si](C)(C)OC`, the outcome in assay [6] was inactive.

`Oc1ccc(-c2ccccc2)c(Cl)c1`: the result in assay [7], in assay [1], in assay [8], in [2], in assay [4] and in assay [10] was inactive. In addition, the outcome in assay [5] and in [6] was inactive. In addition, in assay [3], the AC50 is 85.4 µM (active).

For the molecule `CCCCCCCCCCCCCCCCCCOS(=O)(=O)O`, in [6], the outcome was inactive.

Turning to `N#Cc1ccc(C2CCCc3cncn32)cc1` (configuration not stated), the result in assay [7], in [1], in assay [8], in assay [9], in assay [2] and in [3] was inactive. Also, in [10], the call was inactive.

Take `CCCCCCCCCC[N+](C)(CCCCCCCCCC)CCC[Si](OC)(OC)OC`: in assay [6], the result was inactive.

With `C[N+](C)(C)CCCNS(=O)(=O)C(F)(F)C(F)(F)C(F)(F)C(F)(F)C(F)(F)C(F)(F)C(F)(F)C(F)(F)F`, the half-maximal activity concentration (AC50) in assay [6] was 7.09 µM (active).

As to `O=C(OCc1ccccc1)c1ccc(O)cc1`, in assay [6], the result was inactive.

Take `Oc1ccccc1Cc1ccccc1O`: the result in [7], in assay [1], in [8], in assay [9], in assay [2] and in [3] was inactive. Moreover, the call in assay [4], in assay [10] and in assay [5] was inactive.

Turning to `CC(CCC(=O)O)(c1ccc(O)cc1)c1ccc(O)cc1`, the molecule was classed as inactive in [7], in [1], in assay [8], in assay [9], in assay [2] and in assay [3]. In addition, the molecule was classed as inactive in assay [4], in assay [10] and in assay [5].
